# Compound activity from PubChem.
# D3 antag: blocks the human D3 dopamine receptor; P35462; D3R cells, DiscoveRx beta-arrestin luminescence, antagonist mode; stronger effect = lower value; max response, negative = inhibition, %; hit rate 2.5% among 360,000; AID 652054; in the data active = max response below about -50%; note: % is set by controls: 0 for no effect and ±100 for the full control effect
# Target sequence (P35462 whole entry, looked up): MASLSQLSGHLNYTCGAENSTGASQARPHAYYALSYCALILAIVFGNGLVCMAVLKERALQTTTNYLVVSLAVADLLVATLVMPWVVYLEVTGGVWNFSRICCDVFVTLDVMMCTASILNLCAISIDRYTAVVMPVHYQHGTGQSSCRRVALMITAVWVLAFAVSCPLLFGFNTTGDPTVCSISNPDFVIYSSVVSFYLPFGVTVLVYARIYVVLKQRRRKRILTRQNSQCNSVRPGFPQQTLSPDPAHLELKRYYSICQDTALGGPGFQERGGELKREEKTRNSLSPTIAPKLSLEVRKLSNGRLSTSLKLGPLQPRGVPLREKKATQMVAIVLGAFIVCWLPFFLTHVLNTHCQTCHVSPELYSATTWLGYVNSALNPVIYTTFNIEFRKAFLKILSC
#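 Cells expressing the human receptor were seeded at 1500 cells/well, incubated overnight at 37 degrees C in 5% CO2, then exposed to library compounds with dopamine controls for 90 minutes at 37 degrees C before luminescent detection.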
# D1 antag: human D1 dopamine receptor antagonism; P21728; HEK293 TREx D1 cells, calcium flux, dopamine EC80; stronger effect = lower value; activity change, negative = inhibition, % at 10 µM; hit rate 3.2% among 360,000; in the data active = activity change below about -30%; note: % is set by controls: 0 for no effect and ±100 for the full control effect
#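 Inducible Hek293 Trex D1 cells (tetracycline, overnight, 30 C). Calcium dye 30–90 min RT. Antagonist mode: EC80 dopamine added after 180 s compound read.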
# D3 ag: activates the human D3 dopamine receptor; P35462; D3R DiscoveRx beta-arrestin cells, luminescence, 90 min; max activation, %; hit rate 0.58% among 410,000; AID 652048; in the data active = max activation above about 30%; note: 0% is about no effect
#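 Cells at 1500/well, incubated overnight, then treated with pinned compounds (dopamine as control) for 90 min at 37 degrees C. DiscoveRx reagent added for 30 - 60 minutes at room temperature; luminescence read.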
# D1 PAM: potentiators of human D1 dopamine receptor; potentiation, % at 10 µM; HEK293 TREx D1 cells, calcium flux, dopamine EC20 potentiation; AID 504651; hit rate 0.036% among 360,000; in the data active = potentiation above about 30%; note: 0% is about no effect
# D1 agonist: activates the human D1 dopamine receptor | hit rate 1% among 360,000 | AID 504660 | HEK293 T-REx D1 cells, calcium flux, agonist mode | activation, % at 2 µM; in the data active = activation above about 30%; note: 0% is about no effect
#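 Agonism was scored from calcium flux recorded over 180 s (1 read/s) after pintool compound addition, following a 10-cycle baseline. Cells were inducible force-coupled HEK293 TREx D1, plated overnight at 30 C and loaded with no-wash calcium dye.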
# * = called active by the depositor; ? = inconclusive; / = no result given. Only some compounds are listed: those with a hit (about 6% of all), similar ones and a draw of the others.
SMILES,D3 antag,D1 antag,D3 ag,D1 PAM,D1 agonist
CCOC(=O)c1cncc(C#CCO)c1,-17.2,-5.5,2.1,-0.6,1.7
Cc1cc2oc(=O)cc(-c3cc4ccccc4o3)c2cc1O,1.5,-3.7,-1.3,-0.4,1.8
CN(C)S(=O)(=O)c1ccc2c(c1)N(CC(=O)NCc1cccc(Br)c1)C(=O)CS2,/,-14.2,-12.3,4.0,4.8
O=C(Cc1ccccc1)Nc1ccc(Br)c(Cl)c1,-14.1,-54.6*,-0.2,-10.8,22.3
O=c1[nH]ncc(N2CCN(Cc3ccccc3)CC2)c1Cl,-71.2*,-16.8,-15.1,-3.5,2.0
O=C(O)c1cccc2c3c([nH]c12)CCCC3,4.8,-30.2*,5.1,1.6,-3.0
O=C(Nc1ccc(Oc2cccc(C(F)(F)F)c2)nc1)c1cccs1,-12.7,-45.4*,10.6,-2.4,32.2*
Cc1cc(-c2ccc(Cl)cc2Cl)c(C#N)c(=O)[nH]1,14.5,3.6,1.1,0.5,31.0*
COc1ccc(S(=O)(=O)Nc2cc(Cl)ccc2-n2cncn2)cc1,1.9,-61.5*,5.2,-1.2,-0.5
CC(NC(=O)C1CCCN(S(=O)(=O)c2cccs2)C1)c1ccccc1 (stereo unspecified),4.4,-26.0,-4.9,-1.4,30.4*
Cc1cc(Cl)ccc1OC(C)C(=O)NNC(=O)C1CCCCC1C(=O)O (stereo unspecified),-14.2,2.6,-8.0,-3.5,11.5
O=C(NCCCN1CCN(c2ccccc2F)CC1)Nc1ccc(F)cc1,?,-78.7*,15.1,-11.3,4.1
C=CCNc1nc(NCCOC)c2sc(-c3ccccc3)cc2n1,-22.8,/,-11.0,/,/
COc1ccc(C(=O)c2cn(Cc3ccc(F)cc3)c3c(F)cc(F)cc3c2=O)cc1,/,3.8,4.6,-0.1,8.9
Cc1ccc(NC(=O)Nc2c(C)n(C)n(-c3ccccc3)c2=O)c(Cl)c1,/,4.1,7.0,7.3,0.3
COc1ccc(/C=C/C(=O)Nc2nc(-c3cccs3)ns2)cc1OC,/,-25.1,36.2*,3.3,1.7
COCCCn1c(Cc2csc(Nc3ccccc3)n2)nnc1SCC(N)=O,5.6,-35.8*,-4.5,-1.2,1.5
Cc1nc2ccc(S(=O)(=O)NCC(=O)N3CCCCC3)cc2s1,1.7,-0.6,3.6,-2.9,1.2
CN(C(=O)COC(=O)c1cccc(Cl)c1)C1CCS(=O)(=O)C1 (stereo unspecified),-2.6,15.8,-2.3,-2.1,0.5
CC(C)Oc1cccc(NC(=O)C2(C)CCN2C(C)C)c1 (stereo unspecified),1.3,/,0.2,/,/
O=[N+]([O-])c1cc(O)c2ncccc2c1,-58.3*,-4.0,-16.4,-1.5,2.7
O=C(CN(Cc1ccccc1F)C(=O)Cn1nnc(-c2cccs2)n1)NC1CCCCC1,-1.1,3.5,0.6,-1.2,-1.0
CCC1CCCCN1C(=O)COC(=O)c1cc2ccccc2cc1O (stereo unspecified),-1.5,-32.2*,-17.0,-8.8,14.9
Cc1ccc(CNC(=O)c2ccc(Cn3c(=O)c4ccccc4n(CC(=O)Nc4ccc(C)cc4)c3=O)cc2)cc1,/,5.8,2.8,1.6,33.3*
COc1ccc(-c2c3c(=O)n(C)c(=O)n(C)c3c3c(-c4ccc(C)cc4)nc4ccccc4n23)cc1,/,-15.1,2.6,-6.7,0.4
CC(C)CCOP(=O)(c1ccc(N(C)C)cc1)C(Nc1ccccc1)c1ccc(N(C)C)cc1 (stereo unspecified),?,11.7,-10.9,1.7,0.5
CCC1CCc2sc(C(=O)NCC(c3ccc(OC)cc3)N3CCCC3)cc2C1 (stereo unspecified),-88.6*,22.9,-9.3,-0.6,6.3
CCOc1ccc2[nH]c(=O)c(CN(Cc3cccs3)Cc3nnnn3C(C)(C)CC)cc2c1,20.5,0.6,31.4*,4.2,0.5
O=C(NCCN1CCC(n2c(=O)[nH]c3ccccc32)CC1)N1c2ccccc2Sc2ccccc21,-111.4*,/,-13.2,/,/
